# Reference: the supplement of paper PMC6555819
# What was measured:
# Assay in all cases: PBM binding z-score (relative to random genomic background probes); higher = stronger binding; sequences stand for … in GC…GCGATTGACAGCGTAGAATGAAGG
# [1] = system: PPARg:RXRa DBDmut IVT, anti-RXR (DBD mutation: RXRa K156A/R161A, NR concentration 270 nM, RXRa partner concentration 90 nM)
# Outline: (§1)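 Probes were double-stranded and carried 34-nt variable regions with direct-repeat seeds, single-nucleotide variants, half-site ablations and random human genomic background sequences, printed on custom Agilent 4×180K protein-binding microarrays. Arrays were incubated 1 h with ligand-free nuclear receptor dimers in PBS pH 7.4, 2% milk, 0.02% Triton X-100, 1 mM DTT, 0.2 mg/mL BSA and 0.4 mg/ml salmon testes DNA. Antibodies against each partner (one per run) detected binding, and scanned fluorescence was regression-normalized. Binding z-scores use the random background probes as reference.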
# [2] = system: PPARg:RXRa IVT, anti-PPARg (NR concentration 270 nM, RXRa partner concentration 90 nM)
# Outline: as §1
# [3] = system: PPARg homodimer (NR concentration 180 nM)
# Outline: as §1
# [4] = system: PXR:RXRa (NR concentration 270 nM, RXRa partner concentration 90 nM)
# Outline: as §1
# [5] = system: PXR homodimer (NR concentration 270 nM)
# Outline: as §1
# [6] = system: RARa:RXR (NR concentration 270 nM, RXRa partner concentration 90 nM)
# Outline: as §1
# [7] = system: RARa homodimer (NR concentration 270 nM)
# Outline: as §1
# [8] = system: RARb:RXRa (NR concentration 270 nM, RXRa partner concentration 90 nM)
# Outline: as §1
# [9] = system: PPARg DBDmut IVT, anti-PPARg (DBD mutation: PPARg1 K132A/R137A, NR concentration 270 nM)
# Outline: as §1
Sequence,PBM binding z-score [1],PBM binding z-score [2],PBM binding z-score [3],PBM binding z-score [4],PBM binding z-score [5],PBM binding z-score [6],PBM binding z-score [7],PBM binding z-score [8],PBM binding z-score [9]
CTATGTAGGTTAAGGGGGTCATTCCGTTTGAAAG,7.72,7.69,3.57,5.52,4.83,5.89,1.49,3.33,
CCGAGTAGGTTACGAGGGGGCAGTCAGTGCGAAT,4.71,4.53,2.79,3.74,1.86,2.38,0.525,2.15,
TCAAGTAGGTTACGGGGGCATTCAGGGATGAAGA,6.98,7.48,3.45,3.45,2.97,3.18,1.26,,
CTATGTACGTTAAGGGGGTCATTCAGTTTGAAAG,3.42,5.2,3.11,5.68,9.08,5.5,1.37,3.45,
CTATGTAGGTTAAGGGGGTCATTAAGTTTGAAAG,7.49,7.73,3.7,5.89,12.5,5.37,1.68,3.58,
CGAACTACGTCAAAGGACAGTGAAAGGCGACGTA,-0.332,-0.152,-0.204,-0.445,-0.202,-0.353,-0.431,1.14,-0.567
CTATGTAGGTTAAGGGGGTCATTCACTTTGAAAG,7.7,7.41,3.47,5.59,4.83,5.77,1.84,3.4,
CTATGTAGATTAAGGGGGTCATTCAGTTTGAAAG,3.6,4.97,4.49,5.56,10.4,5.56,3.01,3.42,
CTATGTAAGTTAAGGGGGTCATTCAGTTTGAAAG,3.56,5.22,3.28,5.6,10.3,5.28,2.58,3.35,
ATATGTAGGTCAGGGTCATTCAGAAAGTAGGGAA,7.87,8.62,3.22,4.42,1.93,5.05,2.85,4.49,2.1
CCGAGTAGGTTACGAGGGGGCATTCGGTGCGAAT,3.74,4.36,1.85,4.83,4.05,2.98,0.224,2.22,
CCGAGTTGGTTACGAGGGGGCATTCAGTGCGAAT,0.938,1.51,1.98,3.41,7.65,2.14,0.677,1.31,
CCGAGTAGGTTACCAGGGGGCATTCAGTGCGAAT,3.65,4.24,1.99,4.73,5.81,2.91,0.502,2.33,
CTATGTAGGTTAAGGGGGTCATTCATTTTGAAAG,7.22,7.67,2.86,5.45,5.06,5.94,1.58,3.38,
TCGAGTAGGTTCCGGGGGCATTCAGGGATGAAGA,1.44,2.23,1.05,2.68,1.13,1.96,-0.469,1.17,
CCTAGTAGGTTACGAGGGGGCATTCAGTGCGAAT,6.21,6.3,3.88,5.02,6.19,2.97,1.46,2.32,
CCGAGTAGGTTACGAGGTGGCATTCAGTGCGAAT,4.75,3.92,0.24,0.618,-0.0659,0.472,-0.0316,1.03,
CCGAGTGGGTTACGAGGGGGCATTCAGTGCGAAT,3.36,3.81,1.4,4.8,5.23,2.53,-0.433,1.65,

Sequence,PBM binding z-score [1],PBM binding z-score [2],PBM binding z-score [3],PBM binding z-score [4],PBM binding z-score [5],PBM binding z-score [6],PBM binding z-score [7],PBM binding z-score [8],PBM binding z-score [9]
CCATGTAGGTTAAGGGGGTCATTCAGTTTGAAAG,5.55,6.99,4.47,5.83,12.1,5.82,2.79,3.46,
CTATGTAGGTTAAGGGGGTCGTTCAGTTTGAAAG,7.46,7.3,2.23,3.86,6.99,3.39,1.49,2.37,
TCGAGTAGGTTACGGGGGCATTCAAGGATGAAGA,4.93,6,1.38,3.1,1.06,3.21,0.0228,2.59,
CCGAGTAGGTTACGAGGGGACATTCAGTGCGAAT,4.84,4.14,1.04,2.82,2.23,0.995,0.101,1.42,
TCTAGTAGGTTACGGGGGCATTCAGGGATGAAGA,6.73,7,2.93,3.79,2.71,3.63,1.37,3.21,
TCGAGTAGGTTACGGCGGCATTCAGGGATGAAGA,3.16,2.85,-0.171,-0.0606,-0.885,0.128,-1.2,0.794,
CCGGGTAGGTTACGAGGGGGCATTCAGTGCGAAT,1.95,4.17,1.56,5,4.47,3.19,0.857,2.21,
CCGATTAGGTTACGAGGGGGCATTCAGTGCGAAT,3.12,3.4,1.22,4.69,3.98,2.28,0.441,2.49,
CCGAGTAGGTTACGACGGGGCATTCAGTGCGAAT,3.85,3.21,0.811,1.68,0.127,1.17,-0.209,1.23,
TCGAGTAGGTTACGGGGGCATTCATGGATGAAGA,5.12,5.88,1.86,3.32,1.27,2.88,0.144,2.51,
CTATGTAGGTTAAGGCGGTCATTCAGTTTGAAAG,6.74,6.69,0.855,1.37,2.41,0.782,-0.289,1.62,
CTATGTAGGTTAAGTGGGTCATTCAGTTTGAAAG,7.7,7.89,1.59,2.36,4.47,2.23,0.913,2.15,
CTATGTAGGTTAAGGGGGTGATTCAGTTTGAAAG,7.48,7.27,2.45,2.49,2.65,2.41,1.25,2.34,
TCGAGTAGGTTACGGGGGTATTCAGGGATGAAGA,4.5,5.38,1.51,2.09,0.83,2.49,0.925,2.07,
TCGAGTACGTTACGGGGGCATTCAGGGATGAAGA,1.28,2.5,0.453,2.92,1.24,1.86,0.239,1.38,
CCGAGTAGGTTACGAGGGGGCAATCAGTGCGAAT,4.92,4.42,2.06,4.26,2.9,2.87,0.639,2.16,
TCGAGTAGGTTACGGGGGCATTTAGGGATGAAGA,5.1,5.8,1.44,3.25,1.54,3.29,0.213,2.56,
